Compound activity from PubChem.
Shown are actives, neighbours in structure and some others; about 2.6% of the full set was active somewhere.
mut p53 SMM: binders of human mutant p53, primary screen, biochemical, small molecule microarray, anti-GST fluorescence. calls only. mutant tumor protein p53 (GST-tagged), Homo sapiens. AID 624136, 2012. 17,000 compounds, 0.4% hits. small molecule microarray binding;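 active = compounds whose four printed spots each glow above background more than chance allows, each with a p-value under 7%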
NFkB binder: binders of NF-kB p50 subunit, primary screen, biochemical, small molecule microarray, anti-His fluorescence; Nuclear factor NF-kappa-B p105 subunit (Homo sapiens), P19838; anti-His fluorescence binding; calls only; 17,000 compounds, 1.3% hits; AID 624139, 2012;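 active = spot fluorescence over background significantly raised, with a chance value under 7% in all four replicate spots of the compound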;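 also: probe protein is his-tagged human p50 processed subunit at 1 µg/ml; raw spot fluorescence signals with no normalization applied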
Myc binder: binders of human c-Myc, primary screen, biochemical, small molecule microarray, anti-His fluorescence; His-c-Myc binding; calls only; 17,000 compounds, 1.5% hits;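 active = spot fluorescence over background with P-value below 7% in all four replicate spots, showing protein binding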;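 also: score is binary with 100 for all four spots passing and 0 otherwise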
Target sequence (P01106 whole entry, looked up): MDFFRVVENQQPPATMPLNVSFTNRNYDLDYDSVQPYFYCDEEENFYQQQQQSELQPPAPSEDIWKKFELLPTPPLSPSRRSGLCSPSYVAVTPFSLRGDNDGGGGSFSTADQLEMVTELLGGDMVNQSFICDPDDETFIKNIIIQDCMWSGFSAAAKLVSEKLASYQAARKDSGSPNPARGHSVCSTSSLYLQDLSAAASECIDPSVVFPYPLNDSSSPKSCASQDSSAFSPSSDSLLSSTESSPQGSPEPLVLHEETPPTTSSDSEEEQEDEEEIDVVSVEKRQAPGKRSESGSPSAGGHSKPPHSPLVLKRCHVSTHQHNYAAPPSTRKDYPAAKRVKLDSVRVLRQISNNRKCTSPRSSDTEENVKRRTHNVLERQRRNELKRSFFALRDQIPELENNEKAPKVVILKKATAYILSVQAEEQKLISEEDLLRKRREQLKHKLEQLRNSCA
mut p53 react: mutant p53 pathway re-activators, primary screen, cell-based, SW480, luciferase, single point, HTS. 28,000 compounds, 1.5% hits. SW480 PUMA-promoter luciferase, p53 mutant reactivation. activation, % at 9.98 µM; in the data active = activation above about 52%
STAT3 binder: STAT3 binders, primary screen, biochemical, small molecule microarray, single point, set 2 | His-STAT3 binding, anti-His fluorescence | calls only | 17,000 compounds, 0.2% hits;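 active = compounds whose four printed spots each show fluorescence over background unusually high for their array block, chance value under 7%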
* marks the source's active call; other numbers are inactive results; i = inactive; ? = inconclusive; nt = no result given; + = active, no number.

SMILES	mut p53 SMM	NFkB binder	Myc binder	mut p53 react	STAT3 binder
CCOc1ccc(NC(=O)CSc2nnc(-c3ccc(Cl)c(Cl)c3)n2C)cc1	nt	nt	nt	-1	nt
COc1ccc(CNC(=O)C[C@H]2C[C@@H]3c4cc(NS(=O)(=O)c5ccc(F)cc5)ccc4O[C@@H]3[C@@H](CO)O2)cc1	nt	nt	nt	-1	nt
C[C@H](CO)N1C[C@H](C)[C@@H](CN(C)Cc2ccc(C(F)(F)F)cc2)OCc2cnnn2CCCC1=O	i	+	+	14	i
Cc1ccc2ccc(C(Nc3ccccn3)c3ccc(Cl)cc3)c(O)c2n1 (centres undefined)	nt	nt	nt	-37	nt
COc1ccc(C(=O)n2nc(-c3ccc(Cl)cc3)nc2NCc2ccco2)cc1	nt	nt	nt	118*	nt
CC(C)(O)[C@@H]1Cc2cc3ccc(=O)oc3cc2O1	i	i	i	54*	i
Cc1nc2nc[nH]n2c(=O)c1NS(=O)(=O)c1cccs1	i	i	i	-2	i
O=C(CSc1nnc(-c2ccc(Cl)cc2)n1-c1ccccc1)Nc1ccccc1C(F)(F)F	nt	nt	nt	-12	nt
Cc1ccc(OCC(=O)Nc2cccc(-c3nc4ccccc4[nH]3)c2)cc1	i	i	i	10	i
C[C@H](CO)N1C[C@H](C)[C@@H](CN(C)Cc2ccc(Oc3ccccc3)cc2)Oc2c(NS(C)(=O)=O)cccc2C1=O	i	i	i	4	i
COc1ccc(CN(C)C[C@H]2Oc3c(NC(=O)Nc4ccc5c(c4)OCO5)cccc3C(=O)N([C@H](C)CO)C[C@@H]2C)cc1	i	i	i	61*	i
COC(=O)c1sccc1-c1ccc(-c2ccn(C(=O)c3ccc(Cl)cc3)n2)o1	nt	nt	nt	97*	nt
COC(=O)c1cc(O)cc(OC)c1Oc1cc(C)cc(O)c1C(=O)OC	i	i	i	-5	i
Cc1noc(C)c1S(=O)(=O)N(C)C[C@H]1OCCCC[C@@H](C)Oc2ccc(NC(=O)NC(C)C)cc2C(=O)N([C@@H](C)CO)C[C@H]1C	i	i	+	4	i
C[C@H](CO)N1C[C@H](C)[C@H](CN(C)C(=O)Nc2ccc(F)cc2)Oc2c(NC(=O)NC3CCCCC3)cccc2C1=O	i	i	i	-7	i
Cc1ccc2nc(-c3cccc(NC(=O)COc4ccc([N+](=O)[O-])cc4)c3)oc2c1	nt	nt	nt	72*	nt
C[C@@H]1CN([C@H](C)CO)C(=O)Cc2cc(NC(=O)C3CC3)ccc2O[C@H]1CN(C)S(=O)(=O)c1ccc(F)cc1	nt	nt	nt	-12	nt
Cc1nc(NCC2CCCO2)c2c(C)c(C)sc2n1 (centres undefined)	i	i	i	-6	i
C[C@@H]1CN([C@H](C)CO)C(=O)c2cccc(NC(=O)NC3CCCCC3)c2O[C@H]1CN(C)C(=O)Nc1ccc(C(F)(F)F)cc1	i	+	+	2	i
C[C@@H]1CN([C@@H](C)CO)C(=O)c2cccc(NC(=O)Nc3ccc(C(F)(F)F)cc3)c2O[C@H]1CN(C)C(=O)NC1CCCCC1	i	i	i	-20	+
O=C(CN1C(=O)c2cccc3cccc1c23)Nc1ccc(S(=O)(=O)N2CCCCCC2)cc1	nt	nt	nt	16	nt
COc1cc(SC)ccc1-c1nc2ccncc2[nH]1	i	i	i	59*	i
O=C(CSc1nc2ccc(NC(=O)c3ccccc3F)cc2s1)c1cccc([N+](=O)[O-])c1	i	i	i	76*	i
C[C@H](O)C#Cc1cnc2c(c1)C(=O)N([C@@H](C)CO)C[C@H](C)[C@H](CN(C)C(=O)Cc1ccncc1)O2	nt	nt	nt	15	nt
Cn1c2ccccc2c2nnc(SCC(=O)c3ccc(Cl)cc3)nc21	i	i	+	-7	i
SMILES	mut p53 SMM	NFkB binder	Myc binder	mut p53 react	STAT3 binder
C[C@@H]1CN([C@@H](C)CO)C(=O)c2cc(NC(=O)Cc3cn(C)c4ccccc34)ccc2O[C@H]1CN(C)C(=O)Nc1ccccc1	i	i	i	-5	i
Cc1c(CC(=O)O)c(=O)oc2cc(OCC(=O)O)ccc12	i	i	+	-5	i
COc1ccc2c(c1OC)C(=O)OC2C1c2c(cc3c(c2OC)OCO3)CCN1C (centres undefined)	i	i	i	3	i
C[C@@H]1CN([C@@H](C)CO)C(=O)c2cc(NC(=O)NC3CCCCC3)ccc2O[C@H]1CN(C)C(=O)Nc1ccc(C(F)(F)F)cc1	i	+	i	-13	i
Cc1ccc2oc(-c3ccc(C)c(NC(=O)COc4ccc(Br)cc4)c3)nc2c1	nt	nt	nt	65*	nt
C=CCNc1nc(N)c(C(=O)Nc2cc(C)on2)s1	i	i	i	70*	i
CCCCn1c2ccccc2c2nnc(SCCN3CCOCC3)nc21	+	i	i	-4	i
Cc1ccc2oc(-c3ccc(Cl)c(NC(=O)COc4ccc(C)c(C)c4)c3)nc2c1	nt	nt	nt	-9	nt
Cc1ccccc1C(=O)Nc1ccc2nc(SCC(=O)Nc3ccccc3)sc2c1	i	i	i	-12	i
Cc1c(CCC(=O)O)c(=O)oc2cc(OCC(=O)O)ccc12	nt	nt	nt	-4	nt
O=C(NCCc1c[nH]c2ccccc12)NC1CCCCC1	nt	nt	nt	84*	nt
O=C(COc1ccc(Cl)cc1Cl)Nc1ncccn1	nt	nt	nt	48	nt
CC(=O)NCCNC(=O)c1cc2ccccc2oc1=O	nt	nt	nt	-2	nt
C[C@H](CO)N1C[C@H](C)[C@H](CN(C)Cc2ccncc2)OCCCC[C@H](C)Oc2ccc(NC(=O)Nc3ccccc3)cc2C1=O	+	i	i	-6	+
CC(C)NC(=O)Nc1ccc2c(c1)C(=O)N([C@@H](C)CO)C[C@H](C)[C@@H](CN(C)C(=O)Nc1ccccc1)OCCCC[C@@H](C)O2	i	+	+	26	i
CC(C)N(Cc1nc(-c2ccccc2)no1)S(=O)(=O)c1ccccc1[N+](=O)[O-]	nt	nt	nt	9	nt
Cc1cc(S(=O)(=O)NCC(=O)O)ccc1F	i	i	+	-5	i
O=C(COc1ccc(Cl)cc1)Nc1ncccn1	nt	nt	nt	74*	nt
Cc1ccc(NC(=O)COc2ccccc2)c(NC(=O)C2CC2)c1	i	i	i	?	i
COc1ccc(NC(=O)CSc2ccccn2)c([N+](=O)[O-])c1	nt	nt	nt	62*	nt
C[C@@H]1CN([C@@H](C)CO)C(=O)c2cccc(NC(=O)C3CCOCC3)c2O[C@H]1CN(C)Cc1ccc(Cl)c(Cl)c1	i	i	+	-4	i
Cc1cccc(OCC(=O)Nc2ccc3c(c2)nc(CN2CCCCC2)n3C)c1	nt	nt	nt	9	nt
Cn1c(=O)c2[nH]c(NCCN3CCOCC3)nc2n(C)c1=O	nt	nt	nt	-7	nt
O=C(COc1ccc(Cl)cc1CO)Nc1ccc(F)cc1	i	i	i	69*	i
C[C@@H]1CN([C@H](C)CO)C(=O)c2cccc(NC(=O)Nc3ccc4c(c3)OCO4)c2O[C@H]1CN(C)C	i	i	i	60*	i
SMILES	mut p53 SMM	NFkB binder	Myc binder	mut p53 react	STAT3 binder
COCc1c(Br)c(C)nc(OCC(=O)O)c1C#N	i	+	+	-3	i
O=C1C(=O)N(CCN2CCOCC2)C(c2ccccn2)C1C(=O)c1cccs1 (centres undefined)	nt	nt	nt	1	nt
COc1ccc(C)cc1NC(=O)CSc1nc2ccccc2s1	nt	nt	nt	-13	nt
C[C@@H]1CN([C@@H](C)CO)C(=O)c2cccc(NC(=O)Nc3ccccc3)c2O[C@@H]1CN(C)C(=O)NC1CCCCC1	i	i	i	-10	i
O=C1c2ccccc2C(=O)N1CC1CCN(Cc2cccc(OCCO)c2)CC1	i	i	+	nt	i
Cc1ccc(-c2nc3ccccc3o2)cc1NC(=O)COc1ccccc1	i	i	i	-11	i
